# Bioassay records: PubChem BioAssay, several laboratories
# L major viab: reduces viability of Leishmania major promastigotes | resazurin fluorescence viability | 9% of 200,000 active | inhibition, % at 10 µM | AID 1063; in the data active means inhibition above about 50%;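 further: promastigotes grown with compound for 44 hours at 28 °C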
# Ins promoter up: MIN6 insulin promoter up-regulation; MIN6 insulin promoter-GFP reporter, high-content imaging; active compounds read high; z-score at 5 µM; 0.3% of 190,000 active;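 active means z-score above 3 at 5 µM with at least 500 cells counted in the well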
# INS promoter inh: TRM-6 insulin promoter activity inhibition; TRM-6 cells (human fetal islet line), insulin promoter-eGFP reporter, imaging; reporter expression induced with tamoxifen; inhibition, % at 2 µM; 0.9% of 130,000 active;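 active means inhibition above the mean plus 3 SD, with well images judged a real hit on visual review, cut at about 60% in these data, passing the limit was not always enough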
# Autophagy HCS: modulators of autophagy | MEF GFP-LC3 puncta imaging; test concentration mostly 10 µM | calls only at 10 µM (by protocol) | 0.98% of 190,000 active | AID 463193;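 active means percentage of spot-positive cells more than 3 SD above its plate mean, without a fluorescence outlier flag or 80% toxicity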;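 further: spot-positive cell cutoff set from DMSO-treated cells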
# HCT116 PTEN-null: PTEN-deleted cell growth suppression | HCT116 PTEN-null viability, CellTiter-Glo, 60 h; active compounds read low | viability, % at 10 µM | 1.2% of 140,000 active;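 active means viability at or below a set limit, 4 SD under the median of all tested compounds, cut at about 3.7% in these data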;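 further: PTEN knockout HCT116 line with beta catenin targeted HCT116 as companion control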
# bCat KO growth: beta-catenin-lacking colon tumor cell growth suppression. 1.5% of 140,000 active. AID 818. viability, % at 10 µM. HCT116 beta-catenin knockout viability, CellTiter-Glo, 60 h; active compounds read low;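 active means viability at or under a set limit, the compound median less 4 SD, cut at about 6% in these data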;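 further: 0% = Hyamine 1622 control at 20 µM and 100% = untreated cell control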
# * = called active by the depositor; i = inactive; ? = inconclusive; · = not tested or not shown; + = active, no number. Only some compounds are listed: those with a hit (about 9.6% of all), similar ones and a draw of the others.
SMILES,L major viab,Ins promoter up,INS promoter inh,Autophagy HCS,HCT116 PTEN-null,bCat KO growth
CCC(C)(C)NC(=O)c1ccc(Sc2nncn2C)c([N+](=O)[O-])c1,50*,0.01,28,i,91,87
COc1ccc(-c2[nH]c(-c3ccc(C)cc3)nc2SCC(=O)NC2CCCC2)cc1,84*,-1.1,-12,i,45,48
Cc1ccc(NC(=O)CN2C(=O)C3C4C=CC(C4)C3C2=O)cc1 (stereo unspecified),9,0.61,·,+,·,·
COc1cc(CNCCc2ccccc2)cc(Br)c1OCC(=O)Nc1ccccc1C,100*,-0.91,·,i,·,·
CSc1ccc(/C=C(/Sc2nnc(-c3ccccc3)o2)C(=O)O)cc1,0,0.51,80*,i,·,·
Cc1ccc(Nc2nc(N)nc(CN3CCN(c4ccccc4)CC3)n2)cc1Cl,21,-0.53,·,i,45,56
c1ccc2c(c1)nc(CN1CCOCC1)n1c3ccccc3nc21,12,-2.3,14,i,70,68
O=C(N/N=C/c1cc([N+](=O)[O-])ccc1O)c1cc(-c2ccccc2)nc2ccccc12,98*,-0.47,·,i,10,15
COc1ccc(Cn2c(/C=C/c3ccccc3)nc3ccccc32)cc1,37,·,·,i,53,63
Nn1c(SC/C=C/c2ccccc2)nnc1-c1ccccn1,-6,-1,-94,i,99,97
COc1ccc(C2=CC(=O)CC(c3ccc(OC)cc3)C2)cc1 (stereo unspecified),6,-0.29,21,i,·,·
O=C(CSc1nnc(-c2ccncc2)n1Cc1ccco1)c1ccc(Cl)cc1,30,·,52,i,84,84
Cc1ccc(-c2cc(C(F)F)n3ncc(C(=O)N4CCN(c5cccc(C)c5C)CC4)c3n2)cc1,58*,-1.3,16,i,8,3.2*
O=[N+]([O-])c1cc(S(=O)(=O)N2CCCC2)ccc1NCCCN1CCOCC1,20,-0.13,·,i,·,·
CCOC(=O)c1c(/N=C/c2ccc(OC)cc2O)sc2c1CCN(C)C2,·,-0.04,·,·,·,·
COc1ccc(S(=O)(=O)Nc2cc(C(=O)NC(C)C)ccc2N2CCOCC2)cc1,2,0.48,35,i,74,79
CCn1nc(-c2ccccc2)c2nc3ccccc3nc21,3,1.6,·,+,78,83
CCn1nc(C)c(CN2CCCC(CO)(Cc3cccc(Cl)c3)C2)c1C (stereo unspecified),53*,-0.14,·,i,·,·
COc1ccc(/C=C/C(=O)NC(=S)NNC(=O)Cc2cccs2)cc1,98*,0.74,5,i,48,50
COc1ccc(C(=O)CSc2nnc(Cn3nnc4ccccc43)n2C)cc1,-2,1.9,3,i,92,86
CCn1c(SCc2ccccc2)nnc1-c1ccc(S(=O)(=O)N2CCCCC2)cc1,99*,?,·,i,71,72
COc1cc(Cl)nn(-c2ccccc2)c1=O,6,0.4,·,i,94,92
Cc1cc2occ(CC(=O)NC3=NCCS3)c2cc1C(C)C,8,·,·,+,103,95
Cc1ccc2nc3c(c(Nc4ccccc4)c2c1)CCC3,·,-0.51,·,·,·,·
COc1cc(CN2CCN(c3cc(C)ccc3C)CC2)cc([N+](=O)[O-])c1O,7,·,-12,i,·,·
SMILES,L major viab,Ins promoter up,INS promoter inh,Autophagy HCS,HCT116 PTEN-null,bCat KO growth
Cc1cc(C)c(S(=O)(=O)N2CCCOC2CNC(=O)C(=O)NCCCn2ccnc2)c(C)c1 (stereo unspecified),54*,-0.14,-7,i,85,77
COCC(N)(c1ccccc1)c1nc2ccccc2n1C (stereo unspecified),0,0.26,-24,i,89,87
COc1ccc2nc(C)cc(N3CC(C)OC(C)C3)c2c1 (stereo unspecified),13,-0.07,91*,i,65,61
O=C(C1CCCN(S(=O)(=O)c2cccc3nonc23)C1)N1CCN(c2cccc(Cl)c2)CC1 (stereo unspecified),93*,-0.38,12,i,39,47
Cn1c(NCCCN2CCOCC2)nc2c1c(=O)n(Cc1ccc(Cl)cc1)c(=O)n2C,74*,-0.14,·,i,73,92
CCOC(=O)N1CCN(c2nnnn2-c2ccccc2)CC1,-5,-0.72,60,i,94,86
CCC1CCCCN1S(=O)(=O)c1ccc2c(c1)CCN2C(=O)C1CCC1 (stereo unspecified),20,1.1,6,i,63,60
